Test [1] is described as follows: qHTS assay to identify aromatase inhibitors - cell viability counter screen (AID 743084).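 Also: cells stimulated with testosterone during compound exposure; nearly all actives have a fitted effect of over 55% in size.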 Also: potency is read from the fitted curve at half-maximal effect. Conditions: MCF-7 aro ERE viability, CellTiter-Fluor, 24 h; series mostly up to 70.3 µM.
For test [2], the target named is Aryl hydrocarbon receptor (Homo sapiens) (UniProt P35869). The experiment in a line: qHTS assay to identify small molecule that activate the aryl hydrocarbon receptor (AhR) signaling pathway (AID 743085). Also: nearly all actives have a fitted effect of over 15% in size. Also: potency is read from the fitted curve at half-maximal effect.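 As to activation: HG2L7.5c1 human HepG2 liver cells with stably integrated DRE-driven firefly reporter.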 Conditions: HepG2 AhR-luc (HG2L7.5c1), luciferase, 24 h; series mostly up to 70.3 µM. Summed up:
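Luminescence (ONE-Glo) from a dioxin-responsive-element luciferase reporter in HG2L7.5c1 HepG2 cells after 24 hr compound exposure at 37C; viability measured by CellTiter-Fluor fluorescence beforehand.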

Test [3] is described as follows: qHTS assay to identify small molecule that activate the aryl hydrocarbon receptor (AhR) signaling pathway - cell viability counter screen (AID 743086). Also: nearly all actives have a fitted effect of over 45% in size. Also: potency is read from the fitted curve at half-maximal effect. Conditions: HepG2-AhR-luc viability, CellTiter-Fluor, 24 h; series mostly up to 70.3 µM. In short, it runs like this: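 Cytotoxicity counter screen: CellTiter-Fluor signal (30 min, 37 C) in 4000 HepG2 cells/well carrying the DRE-luciferase reporter, following 24 h compound exposure at 37 C.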

The nature of test [4]: qHTS assay for small molecule agonists of the antioxidant response element (ARE) signaling pathway - cell viability counter screen (AID 743203; calls by dose curve; also: nearly all actives have a fitted effect of over 55% in size; also: potency is read from the fitted curve at half-maximal effect). Conditions: ARE-bla HepG2 viability, CellTiter-Glo luminescence, 16 h; series mostly up to 73.3 µM. Summed up: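 Seeded at 2,000 cells/well, ARE-bla HepG2 cells were incubated 5 hrs before compound addition. After 16 hrs of treatment at 37C with 5% CO2, CellTiter-Glo reagent was added and luminescence read 30 min later.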

Test [5] can be described thus: qHTS assay for small molecule activators of the heat shock response signaling pathway - cell viability counter screen (AID 743209). Also: nearly all actives have a fitted effect of over 50% in size. Also: potency is read from the fitted curve at half-maximal effect. Conditions: HSE-bla HeLa viability, CellTiter-Glo luminescence, 5 h; series mostly up to 62.6 µM. In short, it runs like this: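 First, HSE-bla HeLa cells were seeded at 1500 cells/well and kept overnight at 37 C. Next, compounds were pinned in and incubated 5 h. After the FRET substrate step, CellTiter-Glo was added and luminescence read 30 min later.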

A short description of test [6]: qHTS assay for small molecule activators of the heat shock response signaling pathway (AID 743210; active = well fitted activation curve with a large enough effect in the signal ratio in the repeat runs, with a control signal flat, not every such curve was filed as active; the % refers to the signal ratio;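 also: HeLa cells with beta-lactamase reporter driven by heat shock elements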). Conditions: HeLa HSE-bla reporter, beta-lactamase ratio, 5 h; series mostly up to 62.6 µM. Summed up:
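HeLa HSE-bla cells, overnight plating; cpd in DMSO 5 h, 37 C; LiveBLAzer B/G FRET substrate 2.5 h RT; fluorescence intensity read.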

The target in test [7] is Peroxisome proliferator-activated receptor gamma (Homo sapiens) (UniProt P37231). The experiment in a line: qHTS assay to identify small molecule agonists of the peroxisome proliferator-activated receptor gamma (PPARg) signaling pathway (AID 743094; active = well fitted activation curve with a large enough effect in the signal ratio in the repeat runs, not every such curve was filed as active; the % refers to the signal ratio). To be noted: HEK293H PPARg-UAS-bla, beta-lactamase FRET ratio, 17 h; series mostly up to 57 µM. Summed up:
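Quantitative HTS agonist mode: stable HEK293H line with UAS-beta-lactamase reporter under PPARg control, 17 h compound exposure at 37C, fluorescence after 1 h FRET substrate loading at room temperature.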

The target is the same in test [8]. Nature of the test: qHTS assay to identify small molecule antagonists of the peroxisome proliferator-activated receptor gamma (PPARg) signaling pathway (AID 743191; calls by dose curve; also: nearly all actives have a fitted effect of over 30% in size; also: potency is read from the fitted curve at half-maximal effect). Conditions: HEK293H PPARg-UAS-bla, beta-lactamase ratio, antagonist, 17 h; series mostly up to 62.6 µM. Summed up: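 Beta-lactamase reporter under UAS control in HEK293H PPARg-bla cells; compound treatment 17 h at 37C. Read-out: fluorescence intensity after 1 h room-temperature incubation with LiveBLAzer B/G FRET substrate.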

A short description of test [9]: qHTS assay for small molecule agonists of the antioxidant response element (ARE) signaling pathway (AID 743202; active = well fitted activation curve with a large enough effect in the signal ratio in the repeat runs, not every such curve was filed as active; the % refers to the signal ratio; also: potency is read from the fitted curve at half-maximal effect). To be noted: HepG2 ARE-bla reporter, beta-lactamase FRET, 16 h; series mostly up to 73.3 µM. In short, it runs like this: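 Quantitative high-throughput format in HepG2 cells bearing an integrated ARE-beta-lactamase reporter. Compound exposure lasted 16 h at 37 C, and fluorescence was read 2 h after adding LiveBLAzer B/G substrate at room temperature.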

The nature of test [10]: qHTS assay to identify small molecule antagonists of the peroxisome proliferator-activated receptor gamma (PPARg) signaling pathway - cell viability counter screen (AID 743194). Also: nearly all actives have a fitted effect of over 55% in size. Also: potency is read from the fitted curve at half-maximal effect. Conditions: PPARg-bla HEK293H viability, CellTiter-Glo luminescence, 17 h; Potency: co-treated with 50 nM rosiglitazone unless noted; series mostly up to 62.6 µM. In short, it runs like this: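 Viability was measured as CellTiter-Glo luminescence in GeneBLAzer PPARg UAS-bla HEK293H cells. These cells had been exposed 17 h at 37 C to compounds together with rosiglitazone at 50 nM final, with the beta-lactamase readout taken in the same wells.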

Several values for one entry are separate records, joined by “and”; a condition that tells them apart may be missing. Equal entries are not always repeated. Records with an inconclusive call do not appear. The source holds several records for some structures; these can differ, active in one and inactive in another. Activity calls are given as the source filed them. Unless noted, calls follow the shape of the dose curve; as a rule, active = well fitted curve in the direction sought with a large enough effect in the repeat runs; inconclusive = weak or mixed curves; inactive = no such curve, though single readings can be large; an effect the other way counts as inactive or inconclusive.

Sequence of Peroxisome proliferator-activated receptor gamma (Homo sapiens) (P37231 whole entry, looked up): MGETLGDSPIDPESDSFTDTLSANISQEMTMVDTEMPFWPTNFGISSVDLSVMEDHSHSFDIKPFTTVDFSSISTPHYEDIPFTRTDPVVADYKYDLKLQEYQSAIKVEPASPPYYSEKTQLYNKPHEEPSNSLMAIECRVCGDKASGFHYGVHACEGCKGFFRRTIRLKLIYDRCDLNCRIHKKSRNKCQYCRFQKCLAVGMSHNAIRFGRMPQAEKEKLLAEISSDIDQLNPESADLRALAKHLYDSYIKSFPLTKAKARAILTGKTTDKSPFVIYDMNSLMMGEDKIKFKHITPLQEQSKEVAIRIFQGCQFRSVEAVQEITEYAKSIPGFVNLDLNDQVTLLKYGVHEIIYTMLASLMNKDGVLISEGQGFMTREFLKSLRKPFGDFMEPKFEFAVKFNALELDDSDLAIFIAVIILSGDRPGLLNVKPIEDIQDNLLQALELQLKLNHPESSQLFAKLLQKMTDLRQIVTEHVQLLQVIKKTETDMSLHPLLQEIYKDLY
Sequence of Aryl hydrocarbon receptor (Homo sapiens) (P35869 whole entry, looked up): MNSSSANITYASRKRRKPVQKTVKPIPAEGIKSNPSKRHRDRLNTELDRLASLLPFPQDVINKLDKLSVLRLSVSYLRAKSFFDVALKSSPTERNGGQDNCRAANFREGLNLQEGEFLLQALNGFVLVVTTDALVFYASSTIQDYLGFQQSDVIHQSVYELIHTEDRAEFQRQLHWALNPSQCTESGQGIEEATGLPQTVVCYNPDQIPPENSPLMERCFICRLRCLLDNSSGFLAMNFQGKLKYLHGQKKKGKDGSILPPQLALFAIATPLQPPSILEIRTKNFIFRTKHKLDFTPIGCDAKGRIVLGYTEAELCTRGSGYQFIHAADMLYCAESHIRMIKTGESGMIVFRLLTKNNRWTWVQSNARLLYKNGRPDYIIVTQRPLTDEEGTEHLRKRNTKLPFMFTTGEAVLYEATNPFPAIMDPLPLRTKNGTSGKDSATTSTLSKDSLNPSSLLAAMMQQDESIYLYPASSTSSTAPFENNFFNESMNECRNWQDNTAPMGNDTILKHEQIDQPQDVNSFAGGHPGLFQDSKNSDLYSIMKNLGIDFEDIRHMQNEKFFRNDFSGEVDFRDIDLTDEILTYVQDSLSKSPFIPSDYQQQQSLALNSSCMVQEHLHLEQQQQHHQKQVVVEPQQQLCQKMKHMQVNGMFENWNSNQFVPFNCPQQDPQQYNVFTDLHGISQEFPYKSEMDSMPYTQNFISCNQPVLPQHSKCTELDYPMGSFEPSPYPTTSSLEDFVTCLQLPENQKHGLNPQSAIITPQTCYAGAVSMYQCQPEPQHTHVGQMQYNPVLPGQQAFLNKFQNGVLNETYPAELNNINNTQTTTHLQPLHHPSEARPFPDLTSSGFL

Regarding `C=CC(=O)OCC(CC)(COC(=O)C=C)COC(=O)C=C`, the Potency in test [1] was 6.28 µM (active) and 6.86 µM (active); in test [3], 31.5 µM (active) and 27.3 µM (active); in test [4], “inactive and 61.1 µM (active)”; in test [5] it was 3.56 µM (active) and 1.55 µM (active). Besides, the Potency entry in test [2] is “inactive”.

In the case of `O=[N+]([O-])c1ccc(Nc2ccccc2)cc1`, the Potency in test [1] was 30.9 µM (active) and 27.3 µM (active); in [3] it was 24.5 µM (active) and 24.3 µM (active); in [4], 34.4 µM (active); in [5], “inactive and 27.5 µM (active)”. Moreover, the Potency result in test [2] and in [6] was “inactive” each time.

Turning to `c1ccc2c(c1)Nc1ccccc1S2`, the Potency entry in test [1], in test [3], in [7], in [8], in test [9] and in test [4] was “inactive” each time. Besides, the Potency result in test [5] and in [6] was “inactive” in each case.

Take `C=C(C)C#N`: the Potency entry in [1], in [2], in [3], in [10], in test [9] and in test [5] was “inactive” each time. Also, the Potency result in test [6] was “inactive”.

Take `CN(C)c1ccccc1`: the Potency entry in test [3], in [9], in test [4], in test [5] and in [6] was “inactive” throughout.

On to `N#CC(c1ccccc1)c1ccccc1`, for which the Potency entry in test [1], in [3], in test [7], in test [8], in test [10] and in test [9] was “inactive” throughout. Besides, the Potency entry in [5] and in test [6] was “inactive” each time.

For `O=[N+]([O-])/N=C1\NCCN1Cc1ccc(Cl)nc1`, the Potency entry in test [1], in test [3], in test [7], in test [8], in [9] and in test [4] was “inactive” each time. For the same molecule, the Potency result in [5] and in [6] was “inactive” throughout.

Turning to `CCOP(=O)(O)OCC` (tested in a mixture with another compound), the Potency result was “inactive and 24.1 µM (active)” in [1]; “inactive and 30.4 µM (active)” in test [3]; “inactive and 17.1 µM (active)” in test [4]. Also, the Potency result in test [9] and in test [5] was “inactive” in each case.

Consider `Clc1cccc(C(Cl)(Cl)Cl)n1`, for which the Potency entry in test [1], in [3], in [7], in test [8], in test [10] and in [9] was “inactive” in each case. For the same molecule, the Potency result in test [5] and in test [6] was “inactive” in each case.

`O=[N+]([O-])c1ccc(Cl)c([N+](=O)[O-])c1`: the Potency in [1] is 6.21 µM (active) and 6.86 µM (active); in test [3], 24.7 µM (active) and 27.3 µM (active); in test [8], 8.85 µM (active) and 8.71 µM (active); in test [10], 11.1 µM (active) and 9.77 µM (active); in [5], 9.92 µM (active) and 4.9 µM (active). Besides, in [2], the Potency entry was “inactive”.

For the molecule `CC(C)(c1ccc(OCC2CO2)cc1)c1ccc(OCC2CO2)cc1` (configuration not stated), the Potency result in test [1], in [2], in [3] and in [5] was “inactive” in each case. The Potency in [9] was 61.1 µM (active).

For `O=C1C(Cl)=C(Cl)C(=O)c2ccccc21`, the Potency was 4.34 µM (active) and 27.3 µM (active) in test [1]; 17.3 µM (active) and 10.9 µM (active) in test [2]; 39 µM (active) and 11 µM (active) in test [10]; 27.6 µM (active) and 12.3 µM (active) in test [5].

Consider `COc1ccc(CO)cc1`, for which the Potency entry in test [1], in [2], in [3], in test [10], in test [9] and in [4] was “inactive” each time. For the same molecule, the Potency result in [5] and in [6] was “inactive” in each case.

Regarding `Oc1ccc(Cl)cc1Cc1ccccc1`, the Potency result is “inactive and 30.6 µM (active) and 49.2 µM (active)” in test [1]; 68.6 µM (active) and 55.1 µM (active) in test [4]; 54.9 µM (active) and 45.4 µM (active) and inactive in [5]. The Potency result in test [2], in test [3] and in [7] was “inactive” each time.

With `CCC[CH2][Sn]([Cl])([CH2]CCC)[CH2]CCC`, the Potency in [1] is 1.54 µM (active) and 3.06 µM (active); in test [3] it was 2.17 µM (active) and 3.44 µM (active); in [4] it was 771 nM (active) and 1.09 µM (active); in test [5], 1.74 µM (active) and 2.75 µM (active). The Potency result in [2] is “inactive”.

On to `Cl`, for which the Potency result in test [1], in [2], in [3], in test [9], in test [5] and in test [6] was “inactive” throughout.

For the molecule `CC(C)(c1ccccc1)c1ccc(O)cc1`, the Potency in test [1] was 48.2 µM (active); in test [4] it was 60.6 µM (active). In addition, the Potency result in [2], in test [7], in test [8], in test [5] and in test [6] was “inactive” throughout.

For the origin of these results see PubChem BioAssay (Tox21).
